Measured values from PubChem BioAssay (NCATS).
Results filed as inconclusive are left out. Activity calls are given as the source filed them. Unless noted, no rule for the calls is given here.

Assays:
[1] = qHTS profiling of the MIPE4 collection as inhibitors of Plasmodium falciparum (3D7) proliferation (AID 743344);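 also: scaled between DMSO vehicle wells and 0.29 µM artemisinin as full inhibition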; conditions: P. falciparum 3D7 in erythrocytes, SYBR Green DNA fluorescence, 72 h; at 28.5 µM unless noted
Outline: (§1)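 Erythrocytes infected with P. falciparum (0.3% parasitemia, 2.5% hematocrit) incubated with compounds 72 h at 37 C, 5% CO2. Lysis with saponin/Triton buffer containing SYBR Green I, overnight at room temperature in the dark; DNA fluorescence (485/535 nm) normalised to 0.29 uM artemisinin and DMSO.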

[2] = qHTS profiling of the MIPE4 collection as inhibitors of Plasmodium falciparum (DD2) proliferation (AID 743345); conditions: P. falciparum Dd2 in erythrocytes, SYBR Green DNA, 72 h; at 28.5 µM unless noted
Outline: as §1

[3] = qHTS profiling of the MIPE4 collection as inhibitors of Plasmodium falciparum (DD2) proliferation (Rep 2) (AID 743346); conditions: P. falciparum Dd2 in erythrocytes, SYBR Green DNA, 72 h; at 28.5 µM unless noted
Outline: as §1

[4] = qHTS profiling of the MIPE4 collection as inhibitors of Plasmodium falciparum (HB3) proliferation (AID 743347);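 also: plate controls were DMSO vehicle wells for no effect and artemisinin wells for full effect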; conditions: P. falciparum HB3 in erythrocytes, SYBR Green DNA, 72 h; at 28.5 µM unless noted
Outline: as §1

[5] = High-throughput drug toxicity screening in the BPDCN cell line Gen2.2 (AID 1224824); conditions: Gen2.2 BPDCN cells; at 45.8 µM (top of the series) unless noted;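 also: cells exposed to compounds for 48 h before reading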
Outline: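 Seed 500 exponentially growing Gen2.2 cells/well; add compounds by pin tool; incubate 48 h, 37 °C, 5% CO2; add CellTiter-Glo, 15 min RT; read luminescence. % activity vs DMSO (100%) and bortezomib (0%).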

[6] = High-throughput drug toxicity screening in the BPDCN cell line Cal-1 (AID 1224825); conditions: Cal-1 BPDCN cell viability, qHTS; at 45.8 µM (top of the series) unless noted
Outline: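 500 Cal-1 cells/well, RPMI + glutamine + 10% FBS (phenol red-free); cpd added by pin tool; 48 h, 37C, 5% CO2; CTG 15 min RT, lumi read. Normalised: DMSO 100%, bortezomib 9.2 uM 0%.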

[7] = qHTS assay for measurement of the activity of small molecule inhibitors on Zika virus induced Caspase-3 activity in human iPSC derived neural progenitor cells (hNPCs) (AID 1224857; active = well fitted curve in the direction sought with a large enough effect; an effect the other way counts as inactive or inconclusive; also: nearly all actives have a fitted effect of over 65% in size; also: potency is read from the fitted curve at half-maximal effect)
Outline: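 Caspase-3/7 induction by a 6-hour ZIKV infection was quantified with a luminescent Caspase-Glo 3/7 reagent incubated 30 minutes at room temperature. Compounds were preincubated with hNPCs for 1 hour; inhibition was calculated against uninfected and infected control wells.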

[8] = qHTS profiling for inhibitors of Plasmodium falciparum (3D7) proliferation (AID 743322);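 also: infected erythrocytes exposed to compound for 72 h before lysis; 100% = DMSO vehicle wells and 0% = 0.29 µM artemisinin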; conditions: P. falciparum 3D7 proliferation; at 28.7 µM (top of the series)
Outline: as §1

[9] = qHTS profiling for inhibitors of Plasmodium falciparum (HB3) proliferation (AID 743324; active = well fitted curve in the direction sought with a large enough effect; an effect the other way counts as inactive or inconclusive;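 also: 100% = DMSO vehicle wells and 0% = artemisinin-treated control wells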); conditions: Plasmodium falciparum HB3 blood-stage proliferation; at 28.7 µM (top of the series)
Outline: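 P. falciparum HB3 grown in erythrocytes (0.3% parasitemia, 2.5% hematocrit final) with compound for 72 h at 37 C, 5% CO2. Parasite DNA detected by SYBR Green after saponin/triton lysis overnight; normalized to 0.29 uM artemisinin and DMSO.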

Row | SMILES | parasite growth, % of DMSO control [1] [%] | parasite growth remaining, % of DMSO control (lower = more inhibition) [2] [%] | parasite growth, % of control (lower = inhibition) [3] [%] | growth, % of control [4] [%] | cell viability, % of control (lower = more cytotoxic) [5] [%] | viability (% of control) [6] [%] | Potency [7] | remaining parasite growth % (stronger effect = lower value) [8] [%] | remaining proliferation (% of control), lower = more inhibition [9] [%]
1 | C[C@]12CC[C@@H]3c4ccc(O)cc4CC[C@H]3[C@H]1C[C@@H](O)[C@H]2O | 87 | 91.2 | 76.7 | 63.5 | 77.1 | 67.8 | inactive |  | 
2 | COc1cccc([C@@H](C)NCCCc2ccccc2Cl)c1 | 6.27 | 78.7 | 13.3 | 7.8 | 172 | 66.2 | inactive |  | 
3 | O=C(NCc1ccncc1)C12C[C@H]3C[C@@H](C1)CC(c1ccc(Cl)cc1)(C3)C2 | 20 | 93.6 | 26 | 42.3 | 16.2 | 11.3 | inactive |  | 
4 | CC1(C)Cc2c(sc(NC(=S)NC(=O)c3ccccc3)c2C(=O)O)CO1 | 90.4 | 100 | 110 | 103 | 100 | 95.7 | 20.9 µM (active) |  | 
5 | CC=CC(=O)N(CC)c1ccccc1C | 92.3 | 104 | 142 | 99.4 | 116 | 35 | inactive |  | 
6 | O=C(Nc1cccc(Br)c1)c1cccc(S(=O)(=O)N2CCCCCC2)c1 | 55.6 | 51.8 | 72.2 | 21.1 | 296 | 76 | inactive |  | 
7 | CO[C@H]1C[C@@H]2CC[C@@H](C)[C@@](O)(O2)C(=O)C(=O)N2CCCC[C@@H]2C(=O)O[C@H]([C@H](C)C[C@@H]2CC[C@H](OC(=O)C(C)(CO)CO)[C@H](OC)C2)CC(=O)[C@H](C)C=C(C)[C@@H](O)[C@@H](OC)C(=O)[C@H](C)C[C@H](C)C=CC=CC=C1C | 5.79 | 6.2 | 9.78 | 3.93 | 6.71 | 3.11 | inactive |  | 
8 | C=CCc1ccc(O)c(-c2ccc(O)c(CC=C)c2)c1 | 22.1 | 75.6 | 27.4 | 3.7 | 34.9 | 21.1 | inactive |  | 
9 | CC[C@@H]1C=C(C)C[C@H](C)C[C@H](OC)[C@H]2O[C@@](O)(C(=O)C(=O)N3CCCC[C@@H]3C(=O)O[C@H](C(C)=C[C@@H]3CC[C@H](Cl)[C@H](OC)C3)[C@H](C)[C@@H](O)CC1=O)[C@H](C)C[C@H]2OC | 27.5 | 6.74 | 17.3 | 64.6 | 12.7 | 20.8 | inactive |  | 
10 | COc1ccc(Cc2ccc(NC(N)=O)cc2)cc1-c1cccc(Cl)c1 | 61.7 | 89.9 | 38.4 | 69.6 | 234 | 91.3 | inactive |  | 
11 | COC(=O)N[C@H](C(=O)N1CCC[C@@H]1c1ncc(-c2ccc(-c3ccc(-c4cnc([C@@H]5CCCN5C(=O)[C@@H](NC(=O)OC)C(C)C)[nH]4)cc3)cc2)[nH]1)C(C)C | 9.52 | 9.13 | 24.9 | 14.2 | 6.1 | 28.7 | inactive |  | 
12 | Cc1cccc(Nc2nc(-c3ccncc3)cs2)c1 | 29.1 | 71 |  | 17.7 | 75.6 | 82.9 | inactive |  | 
13 | CN(C)CCC=C1c2ccccc2COc2ccc(CC(=O)O)cc21 | 91.3 | 91.8 |  | 99.1 | 162 | 98 | inactive |  | 
14 | COCCCCC(=NOCCN)c1ccc(C(F)(F)F)cc1 | 47.6 | 56.9 |  | 47.6 | 56 | 88.3 | inactive |  | 
15 | Cc1nc(N)sc1-c1ccnc(Nc2ccc(N3CCOCC3)cc2)n1 | 6.44 | 9.15 |  | 5.5 | 33.6 | 6.5 |  | 2.54 | 10.5
16 | NC(=O)c1ccc2nc(-c3ccc(Oc4ccc(Cl)cc4)cc3)[nH]c2c1 | 48.1 | 76.9 | 61.3 | 83.4 | 59.5 | 38 | inactive |  | 
17 | COc1ncc(-c2ccc3nccc(-c4ccnnc4)c3c2)cc1NS(=O)(=O)c1ccc(F)cc1F | 4.65 | 7.55 | 6.02 | 4.97 | 3.44 | 3.33 |  | -1.12 | -1.02
18 | Nc1ncnc2c1nc(Cl)n2[C@@H]1O[C@H](CO)[C@@H](O)[C@@H]1O | 187 | 109 |  | 125 | 6.19 | 9.15 | inactive |  | 
19 | N#CC1(c2ccc(NC(=O)c3cccnc3NCc3ccncc3)cc2)CCCC1 | 18.4 | 72.9 | 65.6 | 23.3 | 286 | 93.1 | 16.6 µM (active) |  | 
20 | N#C[C@H]1C[C@H]2C[C@@H]2N1C(=O)[C@@H](N)C12CC3CC(CC(O)(C3)C1)C2 | 97.9 | 103 | 97 | 69.2 | 112 | 100 | inactive |  | 
21 | COc1ccc(-c2nc(N3CCOCC3)c3sc(CN(C)c4ncc(C(=O)NO)cn4)cc3n2)cn1 | 5.2 | 6.7 | 8.46 | 2.4 | 8.39 | 2.7 | inactive |  | 
22 | CC(C)C(C)C=CC(C)C1CCC2C3=CC=C4CC(O)CCC4(C)C3CCC21C (stereo not given) |  | 102 | 92.8 | 98 | 136 | 127 | inactive |  | 
